ADAM17 inh – ADAM17 inhibition, QFRET primary screen; P78536; inhibition, % at 6.95 µM; recombinant ADAM17, EDANS/DABCYL FRET peptide cleavage; hit rate 0.83% among 370,000; AID 720648;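 active = inhibition above the mean of compounds lying between control limits plus 3 SD, set per campaign, cut at about 8.5% in these data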;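 also: 0% = DMSO-only wells as the low control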
Target sequence (P78536 215-824 limits assumed): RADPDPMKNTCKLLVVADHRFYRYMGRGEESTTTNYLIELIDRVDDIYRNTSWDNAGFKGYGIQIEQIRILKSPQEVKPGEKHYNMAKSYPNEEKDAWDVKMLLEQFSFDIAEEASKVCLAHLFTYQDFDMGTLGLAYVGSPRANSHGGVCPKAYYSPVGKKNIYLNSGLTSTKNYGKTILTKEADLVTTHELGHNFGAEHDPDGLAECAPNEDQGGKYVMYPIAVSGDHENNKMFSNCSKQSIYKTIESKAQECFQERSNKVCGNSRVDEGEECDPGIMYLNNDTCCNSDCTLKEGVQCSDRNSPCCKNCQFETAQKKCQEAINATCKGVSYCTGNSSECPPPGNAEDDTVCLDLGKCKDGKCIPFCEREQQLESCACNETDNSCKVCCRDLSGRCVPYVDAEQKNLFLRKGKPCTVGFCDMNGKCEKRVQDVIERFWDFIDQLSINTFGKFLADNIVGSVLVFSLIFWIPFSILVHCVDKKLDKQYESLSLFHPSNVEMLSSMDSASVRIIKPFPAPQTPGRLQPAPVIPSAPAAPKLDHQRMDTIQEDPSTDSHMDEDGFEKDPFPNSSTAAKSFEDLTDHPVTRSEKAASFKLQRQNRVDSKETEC
HGIII-sPLA2 inh – Blocks human group III sPLA2 activity; QFRET BODIPY PC-A2 liposome hydrolysis, fluorescence; inhibition, % at 12.2 µM; hit rate 0.56% among 370,000;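 active = inhibition above mean plus 3 SD of compounds lying within the high and low control bounds, cut at about 19% in these data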;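 also: 0% = median of test compound wells and 100% = no enzyme DMSO wells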
FAS-TE inh – blocks the thioesterase domain of human fatty acid synthase; P49327; recombinant FAS-TE, OMFH fluorogenic substrate, fluorescence endpoint; inhibition, % at 15 µM; hit rate 0.67% among 360,000;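 active = compounds whose normalised, plate-corrected inhibition of enzyme fluorescence in the single-dose primary screen is 50% or more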;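 also: 0% = DMSO with enzyme and 100% = substrate without enzyme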
NR3A LBD binder – modulators (binders) of human NR3A ligand-binding domain; NR3A LBD differential scanning fluorimetry, Tm shift; 0% = protein alone, 100% = glycine-bound protein; Tm shift relative to glycine control, % at 25 µM; hit rate 2.5% among 340,000;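 active = melting temperature shift of at least 10% of the positive control shift, at one fixed dose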
ADAM10 inh – inhibitors of human ADAM10; recombinant ADAM10, EDANS/DABCYL FRET peptide cleavage, 3 h; O14672; AID 720582; hit rate 0.62% among 370,000; inhibition, % at 7 µM;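 active = inhibition above a per-campaign cutoff equal to the mean of compounds falling between control-based bounds plus 3 SD, cut at about 20% in these data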;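 also: 0% = DMSO wells while the 100% control is not disclosed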
sPLA2 confirm – human GIII-sPLA2 inhibition, confirmation; shares compounds with HGIII-sPLA2 inh; recombinant hGIII-sPLA2, BODIPY PC-A2 QFRET fluorescence; inhibition, % at 12.2 µM; hit rate 34% among 2,000; AID 743280;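 active = mean inhibition across triplicates above the hit cutoff set in the earlier primary screen, cut at about 19% in these data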;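 also: 0% = enzyme with DMSO and 100% = DMSO wells lacking enzyme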
535nm interf – optically interferes with 535nm fluorescence in sPLA2 counter-screen | shares compounds with HGIII-sPLA2 inh | BODIPY FL product fluorescence interference, QFRET | inhibition, % at 12.2 µM | hit rate 8.5% among 2,000 | AID 743282;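 active = average inhibition above the solvent-only control mean plus 3 SD, cut at about 6% in these data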;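 also: 0% = DMSO with substrate plus product and 100% = DMSO with substrate alone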
535nm interf DR – 535nm optical interference dose response, HGIII-sPLA2 counter-screen; shares compounds with HGIII-sPLA2 inh; IC50, µM; BODIPY FL product fluorescence interference, cell-free; 240 tested, under 10 active;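 active = IC50 at or below 10 µM; inactive = IC50 above 10 µM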
* = called active by the depositor; nt = no result shown. This is a sample that favours compounds with a hit; in the whole collection about 4.3% have one here.

SMILES	ADAM17 inh	HGIII-sPLA2 inh	FAS-TE inh	NR3A LBD binder	ADAM10 inh	sPLA2 confirm	535nm interf	others
O=C(NCCNc1ccc([N+](=O)[O-])cc1)c1cccc(Br)c1	-3	23*	-6	-1	-14	0	-5
COc1ccc(N2CCN(C(=O)Cn3cnc4c3c(=O)n(C)c(=O)n4C)CC2)cc1	1	0	-7	4	-3	nt	nt
COc1ccc(/C=N/NC(=S)NCc2ccccc2)cc1OC	5	24*	7	-2	-10	14	-5
COC(=O)c1ccc(Cn2c(C)c(C(=O)NCc3ccc([N+](=O)[O-])cc3)sc2=O)o1	-2	3	21	nt	-11	nt	nt
CNCc1ccccc1Sc1cc(O)ccc1O	-5	20*	-4	-2	-4	38*	-6	535nm interf DR=>122
O=C(CC1S/C(=N/N=C/c2c[nH]c3ccccc23)NC1=O)Nc1ccccc1 (configuration not stated)	-19	-40	-4	8	-75	nt	nt
COc1cccc(OC)c1C(=O)NCCc1ccccc1	-6	21*	-4	1	-5	-7	-7
CCCCn1c(NCc2ccccc2O)nc2ccccc21	1	-13	9	-12	4	nt	nt
O=C(COC(=O)c1cc(=O)c2ccccc2o1)Nc1ccc2ccccc2c1	-5	22*	-4	-8	-15	2	-3
O=C(Nc1ccc(N2CCCCCC2)cc1)c1ccc[nH]1	-6	22*	2	4	-29	34*	-6	535nm interf DR=>122
O=C(COc1ccc(Br)cc1)NNC(=S)NC(=O)c1ccccc1[N+](=O)[O-]	-1	23*	-9	-5	-2	43*	-15
Cc1ccc(Cn2cc(CN3[C@H](Cc4ccccc4)COc4cc(Br)ccc4S3(=O)=O)nn2)cc1	-3	4	nt	nt	-5	nt	nt
CCC[C@H]1[C@@H](NS(=O)(=O)c2ccccc2[N+](=O)[O-])CC[C@@]23CCCN2C(=O)CCC[C@@H]13	-1	-8	nt	nt	1	nt	nt
COc1ccccc1NC(=O)NNC(=O)c1cc2ccccc2cc1O	-1	27*	8	6	-7	20*	6
COc1ccc(C(=O)/C=C(\Nc2ccc(Br)c(C)c2)c2ccc(OC)cc2OC)c(OC)c1	1	1	nt	nt	2	nt	nt
O=C(NC(=S)N1CCN(C/C=C/c2ccccc2)CC1)c1c(F)cccc1F	1	27*	-5	0	1	24*	-2
Oc1c(N=Nc2ccccn2)ccc2ccccc12	-1	22*	19	1	-3	54*	13*
C=CCN1[C@H](C#N)[C@@H](c2ccccc2)[C@H]1CO	-3	7	nt	nt	-5	nt	nt
COC(=O)c1ccc(NC(=O)CNCc2ccncc2)cc1	-6	21*	-17	-2	-15	3	-5
Cn1cnnc1Sc1cc(N2CCN(S(=O)(=O)c3ccc(Cl)c(Cl)c3)CC2)ccc1[N+](=O)[O-]	-4	-4	18	-3	8	nt	nt
N#C/C(=N\Nc1ccc(S(=O)(=O)N2CCCCCC2)cc1)C(N)=S	4	-23	0	7	9	nt	nt
C(=NOCCc1ccccc1)c1cccnc1	-7	20*	-5	0	-11	-4	-5
C=CCN1[C@H](C)COc2cc(N3CCSCC3)ccc2S1(=O)=O	2	2	nt	nt	2	nt	nt
CN(C(=O)c1cccc(NC(=O)Cc2ccc(NC(=O)C3CCN(S(=O)(=O)c4cccc([N+](=O)[O-])c4)CC3)cc2)c1)C1CC1	2	-18	7	0	-3	nt	nt
CCOc1ccccc1OCCCC(=O)OCC(=O)Nc1cccc(Cl)c1	2	-9	12	-8	9	nt	nt
SMILES	ADAM17 inh	HGIII-sPLA2 inh	FAS-TE inh	NR3A LBD binder	ADAM10 inh	sPLA2 confirm	535nm interf	others
O=C(NC(=S)N(Cc1ccccc1)c1ccccn1)C1CCCCC1	-2	24*	-12	4	-17	8	-4
N#CCC[C@@H]1CC[C@]2(CCCN(Cc3ccc(Br)cc3)C2)O1	-7	22*	nt	nt	-6	-5	-12
Cc1ccccc1C(=O)NC1CCCCN(Cc2ccc(Cl)cc2)C1=O (configuration not stated)	-7	7	nt	nt	-2	nt	nt
C[C@H]1CN([C@@H](C)CO)C(=O)CCCn2nncc2CO[C@@H]1CN(C)C(=O)Nc1ccccc1F	-2	3	nt	nt	-9	nt	nt
O=C(Nc1ccccc1Oc1ccccc1)NC1CCCCN(Cc2ccc(Cl)cc2)C1=O (configuration not stated)	0	-1	nt	nt	0	nt	nt
CC/C(=N/NC(=O)c1ccc(Br)cc1)c1ccc(OCCN2CCOCC2)cc1	2	21*	-8	-1	-7	11	-7
Cn1ncc(Br)c1C(=O)N1CCOCC1	-3	20*	-13	-2	-4	-6	-1
C=CCCC1CN(Cc2ccc(OC)cc2)S(=O)(=O)c2c(Oc3ccc(C(C)C)cc3)cccc2O1 (configuration not stated)	-4	8	nt	nt	0	nt	nt
O=C(Nc1ccc(N2CCCC2)cc1)c1cccc(Cl)c1	6	24*	1	2	7	25*	-1
CCN(CC)c1ccc(C=NNC(=O)c2cc(-c3ccc(C)c(C)c3)n[nH]2)c(O)c1	-2	21*	nt	nt	-12	31*	3	535nm interf DR=>122
CCOC(=O)N1CCN(S(=O)(=O)c2ccc(F)c(C(=O)Nc3ccc(C(C)C)cc3)c2)CC1	4	20*	21	-8	-2	-19	-17
O=S1(=O)CCS(=O)(=O)C1c1ccccc1	0	20*	-5	0	-4	-2	-5
COC(=O)[C@H](CC1(c2cn(S(=O)(=O)CC[Si](C)(C)C)c3ccccc23)C(=O)Nc2ccccc21)NC(=O)OC(C)(C)C (some centres not stated)	8	-8	nt	nt	16	nt	nt
COC(=O)[C@]1(C#N)CC(=O)N(CC(C)C)[C@@H]1c1ccccc1	-2	8	nt	nt	-6	nt	nt
Cc1cccc(NC(=S)NCc2ccc3c(c2)cc(C)n3C)c1C	5	20*	-26	4	8	5	1
COc1ccc(CN(CC#Cc2ccc(C)cc2)C(N)=NC(=O)CCc2ccccc2)c(OC)c1	6	-10	nt	nt	13	nt	nt
Cc1ccc(NC(=S)NNC(=O)CSc2nc3ccccc3c(=O)n2-c2ccc(C)cc2)cc1	5	28*	8	1	6	24*	4
COc1ccc(/C=C2/C(=O)N(c3ccccc3)N=C2C)cc1OC	2	2	-6	1	14	nt	nt
COc1ccc(-n2c(SCC(=O)N3CCCC3)nnc2-c2ccncc2)cc1	0	1	nt	nt	0	nt	nt
